High-throughput results from PubChem.
The list is not random: actives were taken first. Their share in the collection is about 2.8%.
SMARCA2 activ – SMARCA2 (BRM) function activators, primary screen, cell-based, luminescence, high throughput; MG213 cells, MMTV-luciferase reporter, dexamethasone, overnight; hit rate 1% among 370,000; activation, % at 9.1 µM; in the data active = activation above about 7.8%;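 note: 0% = vehicle wells and 100% = reference activator wells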
MsrA act – bovine MsrA enzyme activators, primary screen, biochemical, absorbance, HTS; purified bovine MsrA, absorbance read-out; activation, % at 10.6 µM; hit rate 0.3% among 360,000; in the data active = activation above about 7.5%;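 note: 0% = vehicle and 100% = reference activator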
KLK7 zymogen act – proKLK7 zymogen activators, primary screen, biochemical, fluorescence intensity | Kallikrein-7 (Homo sapiens), P49862 | purified proKLK7, EDANS-DABCYL substrate fluorescence; 100% is mature enzyme control, 0% vehicle | activation, % at 7 µM | hit rate 0.9% among 370,000 | AID 652039, 2013;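 active = activation above the mean of all tested compounds plus 3 SD, computed per campaign excluding outliers beyond control limits, cut at about 13% in these data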
Target sequence (P49862 whole entry, looked up): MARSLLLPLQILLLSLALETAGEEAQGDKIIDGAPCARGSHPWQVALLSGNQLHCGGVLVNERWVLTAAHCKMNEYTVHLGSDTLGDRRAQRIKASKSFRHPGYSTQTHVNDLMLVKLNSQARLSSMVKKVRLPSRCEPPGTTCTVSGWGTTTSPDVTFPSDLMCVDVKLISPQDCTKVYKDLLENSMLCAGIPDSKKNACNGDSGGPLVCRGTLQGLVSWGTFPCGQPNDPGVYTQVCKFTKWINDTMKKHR
MsrA inhibitor – bovine MsrA enzyme inhibitors, primary screen, biochemical, absorbance, HTS | Methionine sulfoxide reductase A (Bos taurus) | purified bovine MsrA, absorbance read-out | inhibition, % at 15.5 µM | hit rate 0.75% among 360,000 | AID 651718, 2012; in the data active = inhibition above about 4.5%;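 note: 0% = vehicle wells with enzyme and 100% = reference inhibitor wells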
MsrA act confirm – bovine MsrA activators, retest, confirmation, biochemical, absorbance, HTS. purified bovine MsrA, absorbance read-out. hit rate 12% among 1,000. activation, % at 10.6 µM. AID 602270, 2012. shares compounds with MsrA act; in the data active = activation above about 4%;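 note: enzyme coupled to thioredoxin and thioredoxin reductase with NADPH; 0% = vehicle wells and 100% = reference activator wells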
Active calls of the source: *; · = not tested or not shown.

SMILES	SMARCA2 activ	MsrA act	KLK7 zymogen act	MsrA inhibitor	MsrA act confirm
CC(C)(O)CN(CCCNC(=S)Nc1ccccc1)C(=S)Nc1ccccc1	3	14*	1	0	0
O=C(NCc1ccccc1F)C1CC(=O)N(c2ccc3c(c2)OCCO3)C1 (configuration not stated)	-1	9.5*	0	0	-2
Cn1c(-c2sccc2OCc2ccc(Cl)cc2Cl)n[nH]c1=S	-5	17*	0	1	-1
COc1ccc(S(=O)(=O)Nc2cc(C)c(O)c(S(=O)(=O)c3ccccc3)c2)cc1	0	9.3*	0	0	1
CCCCNC(=O)C[C@H]1C[C@@]2(C(=O)OC)C(=C[C@H](C(C)(C)C)O[C@@H]2C)N(Cc2cccc3ccccc23)C1=O	-3	·	0	·	·
O=C(O)[C@@H]1Cc2ccccc2N1	-3	8.2*	-1	1	-2
CCCOc1ccc(-c2nc(=S)[nH][nH]2)cc1	-1	9.2*	0	1	3
O=C(Nc1nnc([C@H]2C[C@H](O)[C@@H](CO)O2)s1)Nc1ccc(F)cc1F	0	7.8*	-1	0	-2
CC1CCc2cc(F)ccc2N1C(=O)CCC(=O)O (configuration not stated)	-4	9.8*	0	-1	2
CN(Cc1ccccc1)C(=O)c1ccc2sc([C@@H]3O[C@H](CO)[C@H](O)[C@H](O)[C@H]3O)nc2c1	-1	-2	0	0	·
COc1ccc(-c2csc(NC(=O)c3ccccc3NS(=O)(=O)c3ccc(F)c(F)c3)n2)cc1	-11	15*	0	2	-4
COC(=O)c1ccccc1S(=O)(=O)N1CCC(C(=O)NC2CCCCC2)CC1	0	11*	0	0	-2
CCOc1ccc(/C=C(\C(=O)O)c2ccc(S(=O)(=O)N3CCCCC3)s2)cc1OC	-2	-7	0	1	·
CC(C)COc1ccc(CNC(=S)N/N=C/c2ccc([N+](=O)[O-])cc2)cc1	0	1	0	1	·
Cc1cc(-c2ccc(F)cc2)nc2cc(C(N)=O)nn12	-2	-1	9	1	·
CC(C)(C)C(=O)O[C@@H]1CCC[C@@]2(C(=O)N(Cc3ccccc3)c3ccccc32)[C@H]1NC(=O)CCc1ccccc1	-3	·	0	·	·
CCOC(=O)c1sc(-c2ccc(F)cc2)cc1N	7	-1	0	2	·
COc1ccc(S(=O)(=O)N2CCN(C(=S)NC3CCCCC3)CC2)cc1	0	8.0*	0	0	-3
O=C(COc1ccccc1Cl)c1ccc2c(c1)CCCC2	5	8.3*	0	-1	-3
O=C(N/N=C/c1cccc2ccccc12)c1ccccc1Cl	4	-6	1	1	·
CN1CCN(C(=O)C[C@H]2CC[C@H]3[C@@H](COC[C@@H](O)CN3C(=O)C3CCCC3)O2)CC1	-6	·	0	1	·
Cc1ccc(C)c(N2CCN(S(=O)(=O)c3c(C(=O)N4CCCCC4)c(C)n(C)c3C)CC2)c1	-3	8.2*	0	1	-2
CC1(C)Oc2nc3ccccc3n2/C1=C\C#N	-1	8.0*	0	0	-2
CC(C)C[C@H]1CN(CCCC[C@@H]2CNC(=O)C(=O)N2CC2CCCCC2)C(=O)C(=O)N1Cc1ccccc1	-4	1	0	1	·
CCCCCc1c(-c2cccc(F)c2)ncn1CCc1ccccc1OC	-5	-2	0	2	·
SMILES	SMARCA2 activ	MsrA act	KLK7 zymogen act	MsrA inhibitor	MsrA act confirm
COc1ccc(NC(=O)c2cc(C3CCCCN3C(=O)c3ccc(NC(C)=O)cc3)on2)c(C)c1 (configuration not stated)	-2	2	0	1	·
CC(NC(=O)c1ccc(CS(=O)(=O)c2ccc(Cl)cc2)o1)c1ccc2c(c1)OCCO2 (configuration not stated)	0	8.6*	0	0	-2
COCCN1C[C@@H](CO)O[C@@H](n2cnc3c(NC4CCCC4)ncnc32)C1	1	0	-1	-1	·
Cc1cccc(NC(=O)c2cc(S(=O)(=O)N3CCCCC3)ccc2Cl)n1	-2	12*	1	0	-1
NC(=O)c1ccc(NC(=O)CSc2nnc(-c3ccccc3)n2-c2ccccc2)cc1	-2	·	0	·	·
Cc1cccc(C)c1-n1nnnc1-c1nc2cc(Br)ccc2[nH]c1=O	-1	8.0*	0	-1	2
CN(C)CCCNC(=O)C[C@@H]1CC[C@@H]2[C@H](COc3ccc(NC(=O)c4cccc(F)c4)cc3C(=O)N2C)O1	-1	·	0	·	·
CC[n+]1ccc(C[n+]2ccccc2)c2ccccc21	4	11*	-1	1	1
C=C1c2cccc(O)c2C(O)=C2C(=O)[C@]3(O)C(O)=C(C(N)=O)C(=O)[C@@H](N(C)C)[C@@H]3[C@@H](O)[C@H]12	0	-4	-8	2	·
CCOC(=O)[C@]12CCC=C1N(Cc1ccco1)C(=O)[C@H](CC(=O)NCC13CC4CC(CC(C4)C1)C3)C2	-3	2	0	-2	·
CCCCCn1c(=O)c2ccccc2n2c(=S)[nH]nc12	3	9.6*	0	0	-3
CNc1ncnc2c1ncn2[C@H]1CN(Cc2cccc3ccccc23)C[C@@H](CO)O1	0	3	0	-1	·
COc1ccc(-c2c(C)oc3c(CN4CCN(CCO)CC4)c(O)ccc3c2=O)cc1OC	1	0	11	2	·
CCOC(=O)c1cnc2nc(NCc3ccc(OCc4ccccc4)cc3)[nH]n2c1=O	-6	-3	0	0	·
Cc1cccc(N=C2NC(=O)c3cc([N+](=O)[O-])ccc32)c1	1	7.8*	0	-1	4
CCOC(=O)[C@]12CCCCC/C=C\1N(CCc1ccc(Cl)cc1)C(=O)[C@H]2CC(=O)NCc1ccc(OC)c(OC)c1	-1	·	0	·	·
Cc1csc(SCC(=O)c2c(N)n(C)c(=O)n(C)c2=O)n1	6	9.7*	0	0	-2
CC1=C(C(=O)N2CCOCC2)CC(CC(=O)NCCN2CCOCC2)C(=O)N1Cc1ccccc1 (configuration not stated)	-6	-13	0	1	·
Cn1nc(N)nc1N1CCN(c2ccc(F)cc2)CC1	4	8.0*	0	-1	-1
O=C(COc1ccc2cc(Br)ccc2c1)N1CCOCC1	-1	13*	0	-1	-4
COc1cc(NC(=O)c2cc(OC)c(OC)c(OC)c2)c(OC)cc1NC(=O)CN1CCCCC1	-1	8.4*	-2	1	0
COc1ccc(-c2noc(N3CCC(C(=O)NCCCN4CCCC(C)C4)CC3)n2)cc1 (configuration not stated)	2	8.7*	0	-1	0
Cn1c(SCCOc2ccccc2Cl)nnc1-c1ccncc1	-2	8.5*	0	-2	0
OCCCCCCNc1ccc(CCO)cc1	-2	8.6*	0	-1	0
O=C(COC(=O)Cc1ccccc1F)Nc1ccc2c(c1)OCCO2	1	11*	0	-1	-2
CCCCCn1cnc2sc(CC)cc2c1=O	1	14*	0	-1	3
